This is an account of results in PubChem BioAssay (NCI).

About 83,000 compounds went through this panel and 20% of them were active in at least one assay; those are over-represented in the sample as a whole.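 Note: values are percent growth. 100 is the growth of untreated cells, values between 100 and 0 indicate rising inhibition; between -100 and 0 indicates cell death.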 A number with no mark means an inactive call. The source made the active and inactive calls. Rule for the calls: active = growth percent below 10; inactive = the rest.

Among the test systems are SK-MEL-2 melanoma; SN12C renal; UO-31 renal; TK-10 renal; ACHN renal; CAKI-1 renal; A498 renal; CCRF-CEM leukemia; MOLT-4 leukemia.
Experiment in all cases: NCI-60 one-dose screen, 48 h (100 = growth as untreated, 0 = no growth, -100 = all killed)
Details in all cases: 10 µM

For `CS(=O)(=O)Nc1ccc(OCc2nnc(-c3ccc(Cl)cc3)o2)c(F)c1`, the growth in the assay on SK-MEL-2 melanoma is 112%; in the assay with SN12C renal it was 88.1%; in the assay on UO-31 renal it was 74.1%; in the assay on TK-10 renal, 111%; in the assay with ACHN renal, 86%; with CAKI-1 renal, 91.3%. Besides, the growth in the assay with A498 renal was 62.5%; with CCRF-CEM leukemia it was 97.5%; in the assay with MOLT-4 leukemia it was 81%.

As for `O=C1c2cc(Cl)ccc2-c2c(O)cc(Cl)cc21`, the growth with SK-MEL-2 melanoma was 62.3%; in the assay with SN12C renal, 72.2%; in the assay with UO-31 renal, 49.6%; in the assay with TK-10 renal, 114%; in the assay on ACHN renal, 66%; in the assay with CAKI-1 renal, 90.7%. The growth is 109% in the assay on A498 renal and 47.3% in the assay on MOLT-4 leukemia.

Consider `FC(F)(F)c1ccc(-c2cnc(Cl)nc2NCc2cc(C(F)(F)F)cc(C(F)(F)F)c2)cc1`, for which the growth in the assay on SK-MEL-2 melanoma was -21.6% (active); in the assay with SN12C renal, 12.4%; in the assay on UO-31 renal, -9.98% (active); in the assay on TK-10 renal, 21.8%; with ACHN renal, 2.83% (active); with CAKI-1 renal, 1.18% (active). The growth with A498 renal is -4.04% (active); with CCRF-CEM leukemia it was 18.8%; with MOLT-4 leukemia it was 21.1%.

As for `COc1ccc(-c2ccc(-c3ccc(C(=N)N)c(F)c3)s2)cc1`, the growth in the assay on SK-MEL-2 melanoma is -75.3% (active); in the assay on SN12C renal, -79.2% (active); with UO-31 renal it was -86.8% (active); in the assay on TK-10 renal, -96.4% (active); in the assay with ACHN renal, -89.7% (active); in the assay with CAKI-1 renal it was -89.8% (active). For the same compound, the growth in the assay with CCRF-CEM leukemia was -68.3% (active); in the assay with MOLT-4 leukemia, -80.1% (active).

With `CC(C)c1ncc(CO)n1Cc1c(Cl)cccc1Cl`, the growth in the assay with SK-MEL-2 melanoma is 101%; with SN12C renal, 113%; in the assay with UO-31 renal it was 90.1%; in the assay with ACHN renal, 99.9%; with CAKI-1 renal, 100%; with A498 renal, 77.8%. In addition, the growth with CCRF-CEM leukemia is 103%; in the assay with MOLT-4 leukemia, 101%.

Turning to `CCCCCCOc1ccc(/C=C/C(=O)c2ccc(B(O)O)cc2)cc1`, the growth in the assay with SK-MEL-2 melanoma was 78%; in the assay with SN12C renal, 71.4%; with UO-31 renal, 51.6%; in the assay with TK-10 renal it was 85.2%; in the assay with ACHN renal, 89.5%; in the assay on CAKI-1 renal, 61.5%. The results for the growth in the assay with CCRF-CEM leukemia and with MOLT-4 leukemia were 59.1% and 58.3%, respectively.

As for `COc1c(-c2c3sc(=O)[nH]c3nc3c2c(=O)[nH]n3C(C)C)cc2c(c1OC)OCO2`, the growth was 85.3% with SK-MEL-2 melanoma; 95.5% with SN12C renal; 78.9% in the assay on UO-31 renal; 98.7% with TK-10 renal; 91.4% in the assay on ACHN renal; 93.3% with CAKI-1 renal. The growth in the assay with CCRF-CEM leukemia is 95%; in the assay with MOLT-4 leukemia it was 94.5%.

For `O=C(COc1ccc(Cl)cc1Cl)Oc1coc(CSc2nc3ccccc3s2)cc1=O`, the growth in the assay on SK-MEL-2 melanoma was 94.5%; in the assay with SN12C renal it was 92.3%; in the assay on TK-10 renal it was 107%; in the assay on ACHN renal, 101%; with CAKI-1 renal, 101%; in the assay on A498 renal, -21.3% (active). Besides, the growth in the assay on CCRF-CEM leukemia was 88.7%; with MOLT-4 leukemia, 86.4%.

Consider `CCOC(=O)c1c(C(F)(F)F)n([O-])c2ccc(OC)cc2[n+]1=O`, for which the growth in the assay with SK-MEL-2 melanoma was 46.4%; in the assay on SN12C renal it was 22.6%; in the assay on TK-10 renal, 49.8%; in the assay on ACHN renal, 32.1%; with A498 renal it was 50.8%; in the assay with CCRF-CEM leukemia it was 5.58% (active). Besides, the growth in the assay on MOLT-4 leukemia is 5.77% (active).

With `COc1cccc(C(=O)N(c2ccc(F)c(F)c2)C(C(=O)NC(C)(C)C)c2cc3c(C)cc(C)cc3nc2Cl)c1` (centres undefined), the growth is 77.1% in the assay on SK-MEL-2 melanoma; 48.5% with UO-31 renal; 70.5% in the assay with TK-10 renal; 59.4% in the assay with ACHN renal; 42.9% with CAKI-1 renal; 59.8% in the assay with A498 renal. Moreover, the growth in the assay on CCRF-CEM leukemia is 53.8%.

For `O=C(CCl)N1c2ccccc2Sc2ccc3ccccc3c21`, the growth in the assay with SK-MEL-2 melanoma was -25.5% (active); in the assay on SN12C renal, -49.1% (active); in the assay on UO-31 renal, -89.8% (active); in the assay with ACHN renal, -89.1% (active); in the assay on CAKI-1 renal, -52.8% (active); in the assay with A498 renal, -90.2% (active). Moreover, the growth in the assay with CCRF-CEM leukemia is -15.1% (active); with MOLT-4 leukemia, -9.38% (active).

`Nc1ccccc1NC(=O)CCCCCCC(=O)Nc1ccc2c(c1)/C(=C/c1ccc[nH]1)C(=O)N2`: the growth with SK-MEL-2 melanoma was -1.9% (active); with SN12C renal, 17.4%; in the assay on UO-31 renal, 29.1%; with TK-10 renal it was 48.1%; in the assay on ACHN renal, 77%; in the assay on CAKI-1 renal it was 49.8%. Also, the results for the growth in the assay with CCRF-CEM leukemia and in the assay on MOLT-4 leukemia were 5.46% (active) and 9.11% (active), respectively.

In the case of `CC(C)C[C@H](NC(=O)CCn1ccc2ccccc2c1=O)B(O)O`, the growth was 63.8% with SK-MEL-2 melanoma; 63.7% in the assay with SN12C renal; 57.3% in the assay on UO-31 renal; 28.6% in the assay with ACHN renal; 45.6% with CAKI-1 renal; 7.69% (active) in the assay with A498 renal. Besides, the growth in the assay on CCRF-CEM leukemia was 12%.

Regarding `COc1ccc(-c2[nH]ncc2-c2cc(OC)c(OC)c(OC)c2)cc1`, the growth in the assay on SK-MEL-2 melanoma is -2.39% (active); with SN12C renal, 20.8%; in the assay on UO-31 renal, 11.6%; with ACHN renal it was 14.8%; in the assay with CAKI-1 renal, 6.08% (active); in the assay on A498 renal it was -19.9% (active). For the same compound, the growth in the assay on CCRF-CEM leukemia is 2.66% (active); with MOLT-4 leukemia it was -6.22% (active).

Regarding `COc1cc2nc(Sc3sc(N)nc3C)n(-c3ccc(Oc4ccccc4)cc3)c(=O)c2cc1OC`, the growth with SK-MEL-2 melanoma was 107%; in the assay with SN12C renal, 79.7%; in the assay with UO-31 renal, 76.1%; with ACHN renal it was 81.5%; in the assay on CAKI-1 renal, 94.1%; with A498 renal, 82.1%. Besides, the growth is 64.5% in the assay on CCRF-CEM leukemia and 54% in the assay with MOLT-4 leukemia.
